Read-out in experiment [1]: Human Leukocyte Antigen - DR isotype (HLADR), HLA-DRA (gene 3122)
Briefly: BSK_BE3C_HLADR: BioMAP Diversity Plus: BE3C Assay for Human Leukocyte Antigen - DR isotype (HLADR) Biomarker Activity (AID 2283032). The note with it: primary human bronchial epithelial cells; actives raise or lower the signal. Put shortly: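 Signal came from an ELISA for HLA-DR in human bronchial epithelial primary cells harvested 24 h after treatment; gain- and loss-of-signal fitting used DMSO controls as reference.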

Read-out in experiment [2]: Vascular cell adhesion molecule 1 (VCAM1), VCAM1 (gene 7412)
In words: BSK_4H_VCAM1: BioMAP Diversity Plus: 4H Assay for Vascular cell adhesion molecule 1 (VCAM1) Biomarker Activity (AID 2283033).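 For outcome: cell-surface VCAM-1 protein measured by ELISA.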 The settings on record: primary human endothelial cells (HUVEC); actives raise or lower the signal. The essentials:
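Endpoint derived from bidirectional fitting against DMSO controls of VCAM-1 ELISA signal in umbilical vein endothelial cells sampled at 24 h following treatment.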

Read-out in experiment [3]: Interferon-gamma inducible Protein 10 (IP10), CXCL10 (gene 3627)
In words: BSK_BE3C_IP10: BioMAP Diversity Plus: BE3C Assay for Interferon-gamma inducible Protein 10 (IP10) Biomarker Activity (AID 2283034). The settings on record: primary human bronchial epithelial cells; actives raise or lower the signal. Put shortly: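 Using primary human bronchial epithelial cultures, the assay captures IP-10 by ELISA one day (24 h) after exposure. Parallel SRB staining of total protein flags overt cytotoxicity. Fits run bidirectionally relative to DMSO.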

Read-out in experiment [4]: Monokine induced gamma interferon (MIG), CXCL9 (gene 4283)
Briefly: BSK_BE3C_MIG: BioMAP Diversity Plus: BE3C Assay for Monokine induced gamma interferon (MIG) Biomarker Activity (AID 2283035). The settings on record: primary human bronchial epithelial cells; actives raise or lower the signal. The essentials: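 ELISA read-out of MIG in human lung bronchial epithelial primary cultures, 24 h post-dosing. Bidirectional curve fit vs DMSO baseline.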

Read-out in experiment [5]: Transforming growth factor beta 1 (TGFb1), TGFB1 (gene 7040)
In words: BSK_BE3C_TGFb1: BioMAP Diversity Plus: BE3C Assay for Transforming growth factor beta 1 (TGFb1) Biomarker Activity (AID 2283036;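 for outcome: TGF-b1 protein level measured by ELISA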). The settings on record: primary human bronchial epithelial cells; actives raise or lower the signal. Put shortly:
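In this human primary bronchial epithelial system, an ELISA quantified TGF-b1 one day after dosing. Endpoint changes in either direction were fitted relative to DMSO.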

Read-out in experiment [6]: Plasminogen activator inhibitor-1 (PAI1), SERPINE1 (gene 5054)
Briefly: BSK_BE3C_PAI1: BioMAP Diversity Plus: BE3C Assay for Plasminogen activator inhibitor-1 (PAI1) Biomarker Activity (AID 2283037). The note with it: primary human bronchial epithelial cells; actives raise or lower the signal. Put shortly:
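PAI-1 biomarker levels in treated human bronchial epithelial cells are determined by ELISA at 24 h. Both increases and decreases relative to DMSO are fitted.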

Read-out in experiment [7]: urokinase plasminogen activator (uPA), PLAU (gene 5328)
Briefly: BSK_BE3C_uPA: BioMAP Diversity Plus: BE3C Assay for urokinase plasminogen activator (uPA) Biomarker Activity (AID 2283038).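 Note: uPA protein level quantified by ELISA in cell cultures; uPA read one day after compound addition.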 The note with it: primary human bronchial epithelial cells; actives raise or lower the signal. The essentials:
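Bronchial epithelial cells (human, primary); chemical 24 h; uPA by ELISA; bidirectional fit vs DMSO. SRB (0.1%, after 10% TCA fixation, 560 nm) in parallel cultures for cytotoxicity.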

Read-out in experiment [8]: Urokinase-type plasminogen activator receptor (uPAR), PLAUR (gene 5329)
In words: BSK_BE3C_uPAR: BioMAP Diversity Plus: BE3C Assay for Urokinase-type plasminogen activator receptor (uPAR) Biomarker Activity (AID 2283039).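 For outcome: uPAR protein level measured by ELISA on the cells; cells exposed to compound for one day before measurement.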 The note with it: primary human bronchial epithelial cells; actives raise or lower the signal. The essentials: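 A uPAR ELISA serves as the readout, taken 24 h after treating primary human bronchial epithelial cells. Responses in either direction are fitted against DMSO, which defines baseline activity.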

Read-out in experiment [9]: Interleukin-6 (IL6), IL6 (gene 3569)
In words: BSK_CASM3C_IL6: BioMAP Diversity Plus: CASM3C Assay for Interleukin-6 (IL6) Biomarker Activity for (AID 2283040). The settings on record: primary human coronary artery smooth muscle cells; actives raise or lower the signal.

Read-out in experiment [10]: Tissue plasminogen activator (tPA), PLAT (gene 5327)
In words: BSK_BE3C_tPA: BioMAP Diversity Plus: BE3C Assay for Tissue plasminogen activator (tPA) Biomarker Activity (AID 2283041).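 For outcome: tPA level quantified by ELISA one day after compound addition.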 The note with it: primary human bronchial epithelial cells; actives raise or lower the signal. The essentials:
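Bidirectional curve fitting relative to DMSO defined activity, with tPA detected by ELISA in chemically treated human bronchial epithelial primary cells at 24 hours.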

Active and inactive are the calls of the source. Rule for the calls: active = hit-call score of the fitted dose curve at least 0.9, where 1 is the maximum; inactive = score below 0.9.

Turning to `c1ccc(N=Nc2ccccc2)cc1`, the outcome in experiment [1], in experiment [2], in experiment [3], in experiment [4], in [5] and in experiment [6] was inactive. Also, the result in experiment [7], in [8], in experiment [9] and in experiment [10] was inactive.
In the case of `ClC1=C(Cl)[C@]2(Cl)[C@H]3[C@H]([C@@H]4C=C[C@H]3C4)[C@@]1(Cl)C2(Cl)Cl`, the outcome in [1], in experiment [4], in experiment [5], in experiment [7], in experiment [8] and in experiment [9] was inactive. For the same compound, the outcome in [10] was inactive. The values for the AC50 in experiment [2], in [3] and in [6] were 33.9 µM (active), 30.3 µM (active) and 34 µM (active), respectively.
Consider `CCC12COCN1COC2`, for which the result in experiment [1], in experiment [2], in experiment [3], in [4], in experiment [5] and in experiment [6] was inactive. The outcome in [7], in experiment [8], in experiment [9] and in [10] was inactive.
Turning to `Cc1ccc(N=C=O)cc1N=C=O`, the result in experiment [1], in experiment [2], in experiment [4], in [5], in experiment [6] and in [7] was inactive. Besides, the outcome in [8], in experiment [9] and in [10] was inactive. For the same compound, the AC50 (usually the midpoint of the concentration-response curve, whichever way the signal moves) in experiment [3] is 20 µM (active).
For the compound `Clc1ccccc1Cl`, the result in experiment [1], in experiment [2], in experiment [3], in experiment [4], in [5] and in experiment [6] was inactive. The outcome in experiment [7], in experiment [8], in [9] and in experiment [10] was inactive.
`CCOC(=O)[C@]1(c2ccccc2)Oc2ccccc2[C@@H]1N`: the results for the AC50 in experiment [1] and in experiment [2] were 20 µM (active) and 7.44 µM (active), respectively. Besides, the outcome in experiment [3], in experiment [4], in [5], in [6], in [7] and in experiment [8] was inactive. Besides, the outcome in experiment [9] and in [10] was inactive.
With `C[N+](C)(C)CC1CO1` (stereo not given), the result in experiment [1], in experiment [2], in [3], in experiment [4], in [5] and in experiment [6] was inactive. Moreover, the result in experiment [7], in [8], in experiment [9] and in experiment [10] was inactive.
For the compound `CCCSC(=O)N(CCC)CCC`, the outcome in experiment [1], in experiment [2], in [3], in [4], in [5] and in experiment [6] was inactive. For the same compound, the result in [7], in [8], in [9] and in experiment [10] was inactive.
For the compound `O=Cc1ccco1`, the outcome in experiment [1], in experiment [3], in [4], in experiment [5], in experiment [6] and in experiment [7] was inactive. Also, the outcome in experiment [8], in experiment [9] and in experiment [10] was inactive.
Turning to `N#CC(Br)Br`, the result in [1], in experiment [2], in [3], in experiment [4], in experiment [5] and in experiment [6] was inactive. For the same compound, the outcome in [7], in experiment [8], in [9] and in experiment [10] was inactive.
Turning to `C=CCc1ccc2c(c1)OCO2`, the result in experiment [1], in experiment [2], in [3], in [4], in [5] and in experiment [6] was inactive. For the same compound, the result in experiment [7], in experiment [8], in experiment [9] and in [10] was inactive.
As to `Clc1ccc(Cl)c(Cl)c1`, the outcome in experiment [1], in [2], in [3], in experiment [4], in experiment [5] and in experiment [6] was inactive. The result in [7], in experiment [8], in experiment [9] and in experiment [10] was inactive.
As for `COC(=O)c1ccccc1N`, the outcome in experiment [1], in experiment [2], in [3], in [4], in [5] and in experiment [6] was inactive. Further, the result in [7], in experiment [8], in experiment [9] and in experiment [10] was inactive.
Consider `Nc1ccc(Cc2ccc(N)cc2)cc1`, for which the result in experiment [1], in experiment [3], in experiment [4], in experiment [5], in [6] and in experiment [7] was inactive. The result in [8], in experiment [9] and in [10] was inactive.
`C1=Cc2cccc3cccc1c23`: the result in experiment [1], in [2], in experiment [3], in [4], in experiment [5] and in experiment [6] was inactive. For the same compound, the outcome in [7], in [8], in experiment [9] and in experiment [10] was inactive.
`CCCCCCCCCCCCCN1CC(C)OC(C)C1` (stereo not given): the result in [1], in [3], in experiment [4], in experiment [5], in experiment [6] and in experiment [7] was inactive. For the same compound, the result in experiment [8], in [9] and in [10] was inactive.
Regarding `ClC1=C(Cl)C2(Cl)C3C(Cl)C=CC3C1(Cl)C2(Cl)Cl` (stereo not given), the AC50 in [1] is 26.2 µM (active); in experiment [3] it was 32.3 µM (active); in experiment [4] it was 31.3 µM (active); in experiment [5], 20 µM (active); in [6], 35 µM (active); in experiment [9], 27.2 µM (active). Moreover, the half-maximal activity concentration (AC50) in experiment [10] is 20 µM (active). The outcome in experiment [7] and in experiment [8] was inactive.
Regarding `Nc1ccc(Cl)cc1N`, the result in experiment [1], in [3], in [4], in experiment [5], in experiment [6] and in [7] was inactive. The result in experiment [8], in experiment [9] and in experiment [10] was inactive. Moreover, in experiment [2], the concentration at half-maximal activity (AC50) was 2.74 µM (active).
`CN(C)[C@@H]1C(=O)C(C(N)=O)=C(O)[C@@]2(O)C(=O)C3=C(O)c4c(O)cccc4[C@@](C)(O)[C@H]3C[C@@H]12`: the outcome in experiment [1], in [3], in experiment [4], in experiment [5], in experiment [6] and in [7] was inactive. In addition, the result in [8], in experiment [9] and in experiment [10] was inactive.
Regarding `CC(C)(OOC(C)(C)c1ccccc1)c1ccccc1`, the AC50 in experiment [1] is 27.7 µM (active); in [2] it was 26.4 µM (active); in [8], 11.6 µM (active). The result in experiment [3], in experiment [4], in experiment [5], in experiment [6], in [7] and in [9] was inactive. In addition, the outcome in experiment [10] was inactive.
